For 35 compounds, max response results are on record in PubChem BioAssay (NCATS).

Each structure is given as a SMILES string. Records with an inconclusive call do not appear. Values without a mark were called inactive. Calls follow the shape of the dose curve; as a rule, active = well fitted inhibition curve with a large enough effect; inconclusive = small, poorly fitted or top-dose-only effect; inactive = flat fitted curve, though single readings scatter. Where a SMILES comes first, the peptide text is derived from it.
% is scaled to controls: 0 for no effect and ±100 for the full control effect.

For this experiment, the system named is HEK293. Nature of the experiment: Cytotoxic Profiling of Annotated Libraries Using Quantitative High-Throughput Screening (AID 1296008). Also: nearly all actives have a fitted effect of over 60% in size. Conditions: Five cell lines viability, CellTiter-Glo ATP luminescence, 48-72 h; max response: stronger effect = lower value. The method in brief: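 Cells exposed to compounds for 48 or 72 hr at 37 degrees Celsius. Viability read as ATP-coupled luminescence with CellTiter-Glo after 10 min at room temperature.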
(In general: In ATP-based viability assays light output follows the ATP content of the culture.)
As for `COc1ccnc(CCc2nc3ncccc3[nH]2)c1`, the max response was -80.6%.

Take `CC(=O)O[C@@H]1[C@H](O[C@@H]2OC[C@](O)(CO)[C@H]2O)[C@@H](O[C@@H]2O[C@@H](C)[C@H](O)[C@@H](O[C@@H]3O[C@H](CO)[C@@H](O)[C@H](O)[C@H]3O)[C@H]2O)[C@H](OC(=O)[C@]23CCC(C)(C)C[C@H]2C2=CCC4[C@@]5(C)C[C@H](O)[C@H](O[C@@H]6O[C@H](C(=O)O)[C@@H](O)[C@H](O)[C@H]6O)[C@@](C)(C(=O)O)C5CC[C@@]4(C)[C@]2(C)CC3)O[C@@H]1C` (stereo not given in full): the max response was -7.53%.

`CC(C)CC(=O)O[C@@H]1O[C@H](CO)[C@@H](O[C@H]2O[C@H](C)[C@@H](N[C@H]3C=C(CO)[C@@H](O[C@H]4O[C@H](CO)[C@@H](O[C@H]5O[C@H](CO)[C@@H](O[C@H]6O[C@H](CO)[C@@H](O)[C@H](O)[C@H]6O)[C@H](O)[C@H]5O)[C@H](O)[C@H]4O)[C@H](O)[C@H]3O)[C@H](O)[C@H]2O)[C@H](O)[C@H]1O`: the max response was -7.41%.

As for `NC[C@H]1CCC[C@@H](CNC(=O)[C@@H](Cc2c[nH]c3ccccc23)NC(=O)N2CCC3(C=Cc4ccccc43)CC2)C1`, the max response was -6.44%.

Consider `CC1CCC2(C)CCC3(C)C(=CCC4C5(C)CCC(O)C(C)(C(=O)O)C5CCC43C)C2C1C` (stereo not given), for which the max response is -6.34%.

On to `C[C@@H]1O[C@@H](O[C@H]2[C@@H]3C=CO[C@@H](O[C@@H]4O[C@H](CO)[C@@H](O)[C@H](O)[C@H]4O)[C@@H]3[C@@]3(CO)O[C@@H]23)[C@H](O)[C@H](O)[C@H]1OC(=O)/C=C/c1ccc(O)cc1`, for which the max response was 1.82%.

As for `CC(CC12CCCN1C(=O)C1CCCN1C2=O)OC(N)=O` (stereo not given), the max response was 2.01%.

For the compound `CC/C=C\C(O)C(O)C1=C(C)C(=O)C2(O1)C(=O)NC(OC)(C(=O)c1ccccc1)C2O` (stereo not given), the max response is -0.178%.

Regarding `COc1c2cc(c(O)c1OC)CCCCC(O)CCc1ccc(O)c-2c1` (stereo not given), the max response is -0.95%.

As to `CC1CC(=O)[C@]2(O)C(C(=O)OCCc3ccc(O)cc3)=CO[C@@H](O[C@@H]3O[C@H](CO)[C@@H](O)[C@H](O)[C@H]3O)[C@H]12` (stereo not given in full), the max response was -6.36%.

Take `COC(=O)C1=CO[C@@H](O[C@@H]2O[C@H](CO)[C@@H](O)[C@H](O)[C@H]2O)C2C1CC(O)C2C` (stereo not given in full): the max response was 0.336%.

For `CC(=O)OC[C@]12[C@H](OC(C)=O)[C@H](OC(=O)c3ccccc3)[C@@H]3[C@@H](OC(C)=O)[C@]1(OC3(C)C)[C@H](C)C[C@H](OC(=O)c1ccccc1)[C@@H]2OC(=O)c1ccccc1`, the max response is -0.732%.

For `C[C@]1(C2CCCC2)Cc2cc(OCC(=O)O)c(Cl)c(Cl)c2C1=O`, the max response was 3.25%.

With `CC(NC(=O)c1ccccc1N)C(=O)O` (stereo not given), the max response was 4.67%.

As for `O=C(Nc1ccn(Cc2c(F)cccc2C(F)(F)F)n1)c1c(F)cccc1F`, the max response is 1.72%.

On to `O=C(OC(C(F)(F)F)C(F)(F)F)N1CCN(Cc2cccc(Oc3ccccc3)c2)CC1`, for which the max response is -26.5%.

Take `C[C@H]1CC[C@@]2(OC1)O[C@H]1CC3C4CC[C@H]5C[C@@H](O)CC[C@]5(C)C4CC(=O)[C@]3(C)[C@H]1[C@@H]2C` (stereo not given in full): the max response was -2.47%.

Consider `Cc1oc(S(=O)(=O)N2CCCCC2)cc1NC(=O)Nc1ccccc1`, for which the max response was -1.71%.

On to `CCC(C)/C=C(C)/C=C/C1=CC2=C(Cl)C(=O)C(C)(OC(C)=O)C(=O)C2=CN1C(CC(=O)O)C(=O)O` (stereo not given), for which the max response is 4.62%.

For the compound `CC(C)[C@](O)(c1ccc2cc(OC(F)F)c(OC(F)F)cc2c1)c1cn[nH]n1`, the max response is -21.3%.

For the compound `COc1cc(C(=O)OC[C@H]2O[C@@H](OC(C)(C)C(=O)O)[C@H](O)[C@@H](O)[C@@H]2O)cc(OC)c1O`, the max response was -6.34%.

With `COc1cc(C(C)=O)ccc1O[C@@H]1O[C@H](CO)[C@@H](O)[C@H](O)[C@H]1O`, the max response was -0.593%.

For the compound `CC1(C)C(=O)CCC2(C)C1C(O)C=C1COC(=O)C12O` (stereo not given), the max response was -3.58%.

In the case of `COc1cc(/C=C/c2ccccc2)c(C(=O)O)c(O)c1CC=C(C)C`, the max response is 2.12%.

Take `CCC(C)C(C(=O)O)N1Cc2c(OCC=C(C)C)c(C)c(OC)c(C(=O)O)c2C1=O` (stereo not given): the max response was -3.21%.

`COC(=O)C1=CO[C@@H](O[C@@H]2O[C@H](CO)[C@@H](O)[C@H](O)[C@H]2O)[C@@H]2[C@@H](CO)[C@@H](O)C(O)[C@H]12` (stereo not given in full): the max response was -5.81%.

Take `CC(C)C[C@H](NC(=O)[C@@H]1O[C@H]1C(=O)O)C(=O)NCCCCN=C(N)N`: the max response is -19.1%.

In the case of `C[C@@H]1O[C@@H](OC[C@H]2O[C@@H](OCc3ccccc3)[C@H](O)[C@@H](O)[C@@H]2O)[C@H](O)[C@H](O)[C@H]1O`, the max response was -5.01%.

For the compound `CNC(=O)c1ccc2c(c1)CCO[C@H]2CCN1CCN(c2ccc(C(N)=O)cc2)CC1`, the max response was 3.1%.

In the case of `COC(=O)C1=COC(OC2OC(CO)C(O)C(O)C2O)C2C(COC(=O)/C=C/c3ccc(O)c(O)c3)C(O)C(O)C12` (stereo not given), the max response was 0.488%.

As to `CC(C)C1NC(=O)CNC(=O)C2CCCN2C(=O)C(Cc2c[nH]c3ccccc23)NC(=O)CNC(=O)C(Cc2ccc(O)cc2)NC(=O)CNC1=O` (stereo not given) (cyclo(GVGYGWP); configuration not given here), the max response is 3.25%.

Turning to `CC(C)c1ccc2c(c1)C(=O)CC1C(C)(C(=O)O)CCCC21C` (stereo not given), the max response is -1.52%.

Take `C=C1CCC2(C(=O)OC3OC(CO)C(O)C(O)C3O)CCC3(C)C(=CCC4C5(C)CCC(OC6OC(CO)C(OC7OC(C)C(O)C(O)C7O)C(OC7OCC(O)C(O)C7O)C6O)C(C)(C)C5CCC43C)C2C1` (stereo not given): the max response was -4.7%.

With `C=C1CC2C(C)(CCC(=O)O)C(C(C)(C)O)CCC2(C)C2(C(=O)OC)C(=O)C(C)(O)C(=O)C12C` (stereo not given), the max response is -13.4%.

In the case of `COc1ccc(-n2c(SCC#N)nc3sc4c(c3c2=O)CCCC4)cc1`, the max response is 3.85%.
